{"source": "PubChem BioAssay (Tox21)", "note": "Inconclusive results are not listed. Values without a mark were called inactive. Calls of active or inactive are those of the source. Calls come from the whole dose curve. % is set by controls: 0 for no effect and ±100 for the full control effect.", "data": [{"molecular_target": "5-hydroxytryptamine receptor 2A (Homo sapiens) (UniProt P28223)", "sequence (P28223 whole entry, looked up)": "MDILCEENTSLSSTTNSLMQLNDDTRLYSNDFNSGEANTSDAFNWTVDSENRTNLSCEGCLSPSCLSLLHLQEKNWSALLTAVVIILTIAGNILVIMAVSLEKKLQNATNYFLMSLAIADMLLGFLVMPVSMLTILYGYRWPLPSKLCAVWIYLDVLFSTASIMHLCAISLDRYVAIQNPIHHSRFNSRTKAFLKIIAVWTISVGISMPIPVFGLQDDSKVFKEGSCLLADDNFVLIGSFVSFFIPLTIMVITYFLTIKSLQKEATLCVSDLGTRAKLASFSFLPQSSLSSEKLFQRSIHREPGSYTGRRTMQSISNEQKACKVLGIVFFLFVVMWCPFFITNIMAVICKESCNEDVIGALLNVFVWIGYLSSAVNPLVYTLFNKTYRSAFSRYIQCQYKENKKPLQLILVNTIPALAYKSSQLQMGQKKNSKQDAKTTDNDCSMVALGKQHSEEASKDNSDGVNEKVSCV", "test": "5-hydroxytryptamine receptor 2A (HTR2A) small molecule agonists, cell-based qHTS assay (AID 1963587); note: nearly all actives have a fitted effect of over 30% in size", "settings": "HTR2A-CHO cells, calcium flux fluorescence, agonist mode; series mostly up to 76.8 µM; activation: at the top concentration", "from_the_text": "National Center for Advancing Translational Sciences [NCATS]\nDivision of Preclinical Innovation [DPI]\nU.S. Environmental Protection Agency [EPA]\nNational Institutes of Environmental Health Sciences [NIEHS]\nNational Toxicology Program [NTP]\nU.S. Food and Drug Administration [FDA]\nThe HTR2A receptor is a subtype of the 5-HT2 receptor that belongs to the serotonin receptor family and is a G protein-coupled receptor (GPCR). The HTR2A-CHO cell line stably expressing human 5-hydroxytryptamine receptor 2A (HTR2A) can be used for screening agonists of interactions between 5-HT2 and its ligands. The HTR2A-CHO calcium flux assay is a homogeneous fluorescence-based assay for detecting the intracellular calcium level using FDSS kinetic plate reader system.\nHTR2A-CHO cells were dispensed at 2000 cells/3uL/well in 1536-well black-clear bottom plates using a Multidrop Dispenser. After the assay plates were incubated at a 37 C/5% CO2 incubator for 18 h, 3 uL of Dye Loading Buffer was transferred to the assay plate by a Flying Reagent Dispenser. The assay plates were incubated at 37 C for 1h. For agonist mode, 23 nL of compounds dissolved in DMSO, positive controls or DMSO only was transferred to the assay plate by a pin tool. The fluorescence intensity in the plates was measured using FDSS 7000EX kinetic plate reader for 2 min at 1 sec intervals.", "values": [{"smiles": "O[C@@H]([C@H](O)[C@H](O)CBr)[C@H](O)CBr", "activation": "-0.0732%"}, {"smiles": "CCCCCCCCCCCCCCC(=O)O", "activation": "-1.72%"}, {"smiles": "CCN(CC)CCN", "activation": "-1.2% [at 35.6 µM]"}, {"smiles": "[O-][n+]1ccc(Cl)cc1", "activation": "-0.43%"}, {"smiles": "Cc1ccc(S(=O)(=O)O)c(C)c1", "activation": "1.02%"}, {"smiles": "CCN(CC#N)c1cccc(C)c1", "activation": "-3.03%"}, {"smiles": "Cc1ccc(C(=O)c2cc(O)c(O)c([N+](=O)[O-])c2)cc1", "activation": "1.43% [at 35.6 µM]"}, {"smiles": "[O]=[Zr]", "activation": "-2.26%"}, {"smiles": "C1CCC2OC2C1", "note": "(stereo not given)", "activation": "-1.36%"}, {"smiles": "O=C1Nc2ccccc2C1(c1ccc(O)cc1)c1ccc(O)cc1", "Potency": "inactive"}, {"smiles": "CC(C)c1cccc(C(C)C)c1N", "activation": "10.6%"}, {"smiles": "NS(=O)(=O)c1cc2c(cc1Cl)NC(CC1CCCC1)NS2(=O)=O", "note": "(stereo not given)", "activation": "-14.8% [at 35.6 µM]"}, {"smiles": "O=C(O)c1cc2ccccc2cc1O", "activation": "-11.2%"}, {"smiles": "C=CC(=O)CCCCC", "activation": "0.142%"}, {"smiles": "O=C(O[C@@H]1Cc2c(O)cc(O)cc2O[C@@H]1c1cc(O)c(O)c(O)c1)c1cc(O)c(O)c(O)c1", "Potency": "inactive"}, {"smiles": "CC(C)=O", "activation": "17.5%"}, {"smiles": "CC(=O)S[C@H](C(=O)N[C@H]1Cc2ccccc2[C@H]2CCC[C@@H](C(=O)O)N2C1=O)C(C)C", "activation": "1.05%"}, {"smiles": "CC(C)N=C(N)/N=C(\\N)Nc1ccc(Cl)cc1", "activation": "-6.73% [at 35.6 µM]"}, {"smiles": "CCOc1ccccc1OCC", "activation": "-1.12%"}, {"smiles": "Cc1ccccc1N=O", "activation": "2.05%"}, {"smiles": "CCC(N)(CO)CO", "activation": "-0.0009%"}, {"smiles": "Cc1cccc(C)c1NC(=O)CC12CCCN1CCC2", "activation": "1.73% [at 35.6 µM]"}, {"smiles": "C=COCCCC", "activation": "-1.51%"}, {"smiles": "CCC(COC(=O)CCS)(COC(=O)CCS)COC(=O)CCS", "activation": "-0.0913%"}, {"smiles": "CCCOC(C(=O)OC1CCN(C)CC1)(c1ccccc1)c1ccccc1", "activation": "8.7% [at 35.6 µM]"}, {"smiles": "O=[N+]([O-])c1ccc(Oc2ccc([N+](=O)[O-])cc2)cc1", "activation": "-2.8%"}, {"smiles": "NC(=O)c1ccccc1N", "activation": "-0.126%"}, {"smiles": "O=S(=O)(O)c1cccc2c(S(=O)(=O)O)cccc12", "activation": "3.99%"}, {"smiles": "CNCCO", "activation": "3.59%"}, {"smiles": "Oc1cc(O)c2c(c1)O[C@H](c1ccc(O)c(O)c1)[C@H](O)C2", "activation": "-1.9% [at 35.6 µM]"}, {"smiles": "CCCC[O][Al]([O]CCCC)[O]CCCC", "activation": "-0.699%"}, {"smiles": "CC(=O)OC/C=C/c1ccccc1", "activation": "-0.369%"}, {"smiles": "Cc1cc(N)n(-c2ccccc2)n1", "activation": "4.46%"}, {"smiles": "CN1C(=O)CC(C)(c2ccccc2)C1=O", "note": "(stereo not given)", "activation": "-8.11% [at 35.6 µM]"}, {"smiles": "C=CCc1cc(OC)c(O)c(C(=O)NCCO)c1", "activation": "-9.41% [at 35.6 µM]"}, {"smiles": "O=[N+]([O-])c1ccc(CCO)cc1", "activation": "0.0116%"}, {"smiles": "O=C1CCC(=O)N1", "activation": "4.29%"}, {"smiles": "Cc1ccc(C(C)NC(=O)[C@@H](NC(=O)OC(C)C)C(C)C)cc1", "note": "(stereo not given in full)", "activation": "-2.63%"}, {"smiles": "CCN(C=O)CC", "activation": "0.0629%"}, {"smiles": "CCCCCCCCCCCCCCC(=O)NC(CO)CCCCCCCCCCCCCC", "note": "(stereo not given)", "activation": "1.15%"}]}]}
